Bioassay records deposited in PubChem BioAssay by National Center for Advancing Translational Sciences (NCATS).
Vaccinia mCherry – vaccinia inhibition (mCherry reporter) | AID 720579 | Potency, µM (doses to about 36.5 µM), without a hit: at the top dose activity change, negative = inhibition, most hits filed as inhibitors | 0.63% of 310,000 active | Vaccinia virus mCherry reporter infection, fluorescence; calls by dose curve; tested in A549 cells; further: nearly all actives have a fitted effect of over 35% in size
AmpC inh detg – inhibitors of E. coli AmpC beta-lactamase with detergent | AmpC hydrolysis of nitrocefin, absorbance 480 nm, 0.01% Triton | AID 485294 | 0.041% of 370,000 active | Potency, µM (titrated, usually from 114 µM), for the others: at the top dose activity change, negative = inhibition, hits mostly inhibitors | P00811;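 further: 0% = no-compound wells and -100% = no-enzyme wells; nearly all actives have a fitted effect of over 25% in size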
Target sequence (P00811 whole entry, looked up): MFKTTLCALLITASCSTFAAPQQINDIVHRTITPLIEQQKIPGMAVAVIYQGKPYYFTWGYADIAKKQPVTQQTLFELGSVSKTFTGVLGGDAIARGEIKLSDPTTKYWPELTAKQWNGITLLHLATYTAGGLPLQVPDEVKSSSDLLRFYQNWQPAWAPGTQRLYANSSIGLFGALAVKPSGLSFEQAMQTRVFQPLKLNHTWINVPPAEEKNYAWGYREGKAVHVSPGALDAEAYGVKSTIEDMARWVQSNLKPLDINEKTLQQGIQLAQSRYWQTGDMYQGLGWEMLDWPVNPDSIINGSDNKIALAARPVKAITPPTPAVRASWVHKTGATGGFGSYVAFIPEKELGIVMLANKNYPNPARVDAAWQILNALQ
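AmpC (5.3 nM in the dispensed reagent) in 20 mM phosphate pH 7.0 with 0.01% (detergent screen) or 0.0001% Triton X-100 was preincubated with compounds for 15 min at room temperature. Nitrocefin was then added from an 800 uM solution, and hydrolysis was followed at 480 nm.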
Vaccinia Venus – vaccinia inhibition (Venus reporter). 0.46% of 330,000 active. AID 720580. Vaccinia virus Venus reporter expression, fluorescence. Potency, µM (highest dose often 36.5 µM), inactives show top-dose activity change, negative = inhibition, most hits filed as inhibitors; calls by dose curve; tested in A549 cells; further: nearly all actives have a fitted effect of over 30% in size
AmpC inh no detg – blocks E. coli AmpC beta-lactamase in detergent-free assay. P00811. AmpC nitrocefin hydrolysis, absorbance 480 nm, 0.0001% Triton. Potency, µM (doses to about 57.1 µM), inactives show top-dose activity change, negative = inhibition, actives largely listed as inhibitors. 0.52% of 330,000 active. AID 485341;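 further: plate controls were no compound for no effect and no enzyme for full effect; nearly all actives have a fitted effect of over 20% in size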
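20 mM phosphate pH 7.0 + 0.01% (detergent screen) or 0.0001% Triton X-100; 5.3 nM AmpC reagent; cpd preinc 15 min RT; nitrocefin (800 uM stock) to start; A480 q20 s × 4 min; Activity was normalised to no-enzyme and no-compound control wells.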
* marks the source's active call; other numbers are inactive results; i = inactive; ? = inconclusive; nt = no result shown; ! = not confirmed by another sample. Shown are actives, neighbours in structure and some others; about 1.1% of the full set was active somewhere. Unless noted, the call rests on the fitted dose curve; in most records, active means well fitted curve in the direction sought with a large enough effect; inconclusive means small, poorly fitted or top-dose-only effect, or another doubt; inactive means no such curve, though single readings can be large; an effect the other way counts as inactive or inconclusive. Unless noted, on the % scale 0 is the no-effect control and ±100 the full control effect; potency means the concentration at half of the fitted maximal effect.

SMILES	Vaccinia mCherry	AmpC inh detg	Vaccinia Venus	AmpC inh no detg
Cc1[nH]c2ccccc2c1C(=O)COC(=O)c1ccccc1SCC(=O)N1CCCC1	4.7%	nt	-5.2%	nt
O=C(N/N=C/c1ccc([N+](=O)[O-])o1)c1ccc(O)cc1	12.6µM*	-13.1%	?	172.2%
COc1ccccc1OCCn1cc(/C=N/NC(N)=S)c2ccccc21	?	-12.7%	1.26µM*	-38.0%
CCn1c(-c2ccccc2F)nc2cc(C(=O)NCc3ccc(C)o3)cc(NC(C)=O)c21	i	nt	-14.9%	nt
O=C(c1cc([N+](=O)[O-])ccc1N1CCOCC1)N1CCN(c2ccccc2)CC1	nt	6.3%	nt	95.5%
CC(C)(C)C(=O)Nc1ccc(C(=O)N/N=C/c2ccccc2OC(=O)c2ccccc2)cc1	nt	0.1%	?	-6.7%
CCN(CC)CCCNc1ncnc2ccccc12	-9.3%	-0.6%	3.7%	-11.2%
O=C(Nc1ccc(-c2nc3ccccc3s2)cc1)c1cc(-n2cnnc2)ccc1Cl	?	-16.8%	7.94µM*	101.9%
CCOC(=O)/C=C1\CN(Cc2ccc(OC)cc2)S(=O)(=O)c2ccc(C(F)(F)F)cc21	i	nt	-8.6%	nt
O=c1[nH]c(=O)n(Cc2ccccc2)c2nc(-c3ccc(Oc4ccc(F)cc4)c([N+](=O)[O-])c3)n(CCO)c12	-20.7%	-2.9%	10µM*	37.0%
CC(=O)[O][Hg][c]1ccccc1	20µM*	nt	?	nt
Cc1csc2ncc(C(=O)N3CCCc4ccccc43)c(=O)n12	4.0%	?	-3.7%	3.55µM*
CCCCC1(CCCC)C(=O)NC(=Nc2cccc(C)c2)NC1=O	?	1.4%	10µM*	-49.8%
NC[C@H]1O[C@@H](n2ccc(N)nc2=O)[C@H](O)[C@@H]1O	34.8%	nt	-9.4%	nt
CCOC(=O)c1nnn(-c2nn3nnnc3c3ccccc23)c1C	8.91µM*	-12.4%	?	18.3%
COC(COC(N)=O)C1=C(N2CC2)C(=O)C(C)=C(N2CC2)C1=O (stereo unspecified)	?	nt	2.82µM*	nt
CC1(C)N=C(N)N=C(N)N1c1ccc(CCCCc2ccccc2)cc1	3.16µM*	nt	?	nt
CC1CC(=O)c2c(cc3c(-c4c(O)cc(O)c5c(O)c6c(cc45)OC(C)CC6=O)c(O)cc(O)c3c2O)O1 (stereo unspecified)	10µM*	0.4%	14.1µM*	-35.8%
CCCCCCC[n+]1ccc(/C=C/c2c(C)[nH]c3ccccc23)cc1	28.2µM*	nt	256.1%	nt
CCOC(=O)C1CCCN(C(=O)c2cnn(-c3ncc4c(n3)-c3ccccc3CC4)c2C)C1 (stereo unspecified)	-11.6%	nt	4.5%	nt
O=S(=O)(c1ccccc1)N(CC(F)(F)F)c1ccc(C(O)(C(F)(F)F)C(F)(F)F)cc1	?	nt	11.2µM*!	nt
COc1cc(=O)n2c(c1C(=O)N(C)Cc1ccsc1)CCN(Cc1c(C)nc3sccn13)CC2	i	nt	-14.0%	nt
COc1cccc(CN2CCC3(CCC(CNC(=O)c4ccco4)O3)CC2)c1OC (stereo unspecified)	-7.1%	nt	4.7%	nt
CC(=O)ON(C(C)=O)c1ccc(/C=C2/C=Cc3ccccc32)cc1	-1.6%	nt	-22.1%	nt
C/C(=N\NC(=O)c1nnn(-c2nonc2N)c1CN(C)c1ccccc1)c1ccc(O)cc1	nt	-1.1%	nt	25.1µM*
SMILES	Vaccinia mCherry	AmpC inh detg	Vaccinia Venus	AmpC inh no detg
COc1cccc(-c2nc3cc4c(cc3cc2CN(C(=O)c2cc(C)nn2C)C2CC2)CCC4)c1OC	-19.6%	nt	-7.5%	nt
O=C(Nc1ccc2c(c1)CCC2)Nc1ccc2c(c1)OCO2	i	0.8%	0.0%	-26.6%
Oc1ccccc1/C=N/Nc1nc2ccccc2o1	?	-1.9%	?	-39.5%
CCn1cc(CN2CCOc3ccc(C(O)C4CCCCC4)cc3C2)c(C)n1 (stereo unspecified)	-9.2%	nt	-7.2%	nt
COc1cc(/C=N/NC(=O)c2cc(-c3ccccc3OC(C)C)nc3ccccc23)ccc1O	12.6µM*	?	7.7%	1.4%
COc1ccc2[nH]c3c(N4CCc5ccccc5C4)ncnc3c2c1	?	5.3%	14.1µM*	0.3%
O=C(O)c1ccccc1NC(c1ccccc1)c1ccc2cccnc2c1O (stereo unspecified)	8.91µM*	nt	?	nt
Cc1ccc(C)c2c(C)ccnc12	-10.6%	nt	-7.6%	nt
CCCNC1=C(N(C(C)=O)c2cccc(F)c2)C(=O)c2ccccc2C1=O	14.1µM*	-3.7%	12.6µM*	3.1%
